Laboratory results taken from PubChem BioAssay.
Records with an inconclusive call do not appear. Some of the results follow. Active and inactive are the calls of the source.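 Rule for the calls, unless noted: active = GFP signal, as percent of the solvent control, above the screen mean plus 3 SD, about 149; inconclusive = no reading because the compound's own fluorescence upset strain identification; inactive = the rest.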

Assays:
[1] = target: Regulator of G-protein signaling 16 (Homo sapiens) (UniProt O15492); test: modulators of RGS–Galpha-o binding, primary screen, biochemical, multiplexed beads, flow cytometry, RGS4/7/8/16/19 (AID 1504); conditions: multiplexed bead flow cytometry, measured here: RGS16 interaction, at 10 µM;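 note: fluorescently labeled Galpha-o bound to GDP with aluminium fluoride binding biotinylated RGS beads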
[2] = target: Regulator of G-protein signaling 19 (Homo sapiens) (UniProt P49795); test: as above; conditions: multiplexed bead flow cytometry, measured here: RGS19 interaction, at 10 µM
[3] = target: Regulator of G-protein signaling 7 (Homo sapiens) (UniProt P49802); test: as above; conditions: multiplexed bead flow cytometry, measured here: RGS7 interaction, at 10 µM
[4] = target: Regulator of G-protein signaling 8 (Homo sapiens) (UniProt P57771); test: as above; conditions: multiplexed bead flow cytometry, measured here: RGS8 interaction, at 10 µM
[5] = disruption of biotin probe capture by avidin, counter-screen for RGS protein interaction modulators, biochemical, flow cytometry, bead-based (AID 1783;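 active = inhibition above 50%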;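 note: median green fluorescence of gated singlet beads compared with DMSO control wells; 0% = DMSO wells and 100% = complete loss of bead fluorescence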); conditions: streptavidin beads, fluorescein-biotin binding; at 10 µM, stronger effect = higher value
[6] = target: Guanine nucleotide-binding protein G(o) subunit alpha (Homo sapiens) (UniProt P09471); test: RGS8-Galphao binding modulators, confirmation, biochemical, multiplexed bead flow cytometry, single concentration (AID 1836; in the data active = binding response below about 72% or above about 130%; inactive = in between;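 note: Galphao activated as GDP AlF4 complex before binding bead RGS8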); conditions: bead-based flow cytometry RGS8-Galphao binding, fluorescence; at 10 µM; actives lie on both sides
Chain of Guanine nucleotide-binding protein G(o) subunit alpha (Homo sapiens) (P09471 whole entry, looked up): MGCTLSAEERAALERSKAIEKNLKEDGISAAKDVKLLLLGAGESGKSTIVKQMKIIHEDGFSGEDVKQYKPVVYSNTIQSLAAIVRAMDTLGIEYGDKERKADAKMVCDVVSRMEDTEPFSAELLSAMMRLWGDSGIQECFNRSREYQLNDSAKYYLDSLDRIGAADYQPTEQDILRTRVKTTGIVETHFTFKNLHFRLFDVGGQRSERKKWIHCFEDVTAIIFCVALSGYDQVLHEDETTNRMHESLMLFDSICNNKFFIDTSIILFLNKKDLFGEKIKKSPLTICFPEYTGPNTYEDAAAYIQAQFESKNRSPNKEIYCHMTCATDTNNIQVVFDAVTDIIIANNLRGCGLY

[7] = target: Guanine nucleotide-binding protein G(o) subunit alpha (Homo sapiens) (UniProt P09471); test: RGS7-Galphao binding modulators, confirmation, biochemical, multiplexed bead flow cytometry, single concentration (AID 1837; in the data active = response below about 75% or above about 130%; inactive = in between;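 note: fluorescent Galphao activated with GDP and aluminum fluoride binding bead-coupled RGS7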); conditions: bead-based flow cytometry RGS7-Galphao binding; at 10 µM; actives lie on both sides
[8] = target: Regulator of G-protein signaling 16 (Homo sapiens) + Guanine nucleotide-binding protein G(o) subunit alpha (Homo sapiens) (UniProt O15492+P09471); test: modulators of RGS16-Galphao protein binding, confirmation, biochemical, single concentration, multiplexed bead flow cytometry (AID 1838; in the data active = response below about 74% or above about 130%; inactive = in between;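 note: Galphao activated as the GDP aluminium fluoride complex binding bead-coupled RGS16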); conditions: bead-based flow cytometry, at 10 µM, actives lie on both sides
Chain of Regulator of G-protein signaling 16 (Homo sapiens) + Guanine nucleotide-binding protein G(o) subunit alpha (Homo sapiens) (O15492 whole entry, looked up): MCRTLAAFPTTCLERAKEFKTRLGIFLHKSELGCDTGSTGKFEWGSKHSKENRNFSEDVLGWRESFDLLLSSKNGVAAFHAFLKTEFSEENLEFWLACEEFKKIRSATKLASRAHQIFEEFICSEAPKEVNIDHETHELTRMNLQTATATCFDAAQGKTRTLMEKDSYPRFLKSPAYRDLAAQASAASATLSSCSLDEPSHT
Chain of Regulator of G-protein signaling 16 (Homo sapiens) + Guanine nucleotide-binding protein G(o) subunit alpha (Homo sapiens) (P09471 whole entry, looked up): as the sequence (P09471 whole entry, looked up) above

[9] = target: Guanine nucleotide-binding protein G(o) subunit alpha (Homo sapiens) (UniProt P09471); test: modulators of RGS4-Galphao protein binding, confirmation, biochemical, single concentration, multiplexed bead flow cytometry (AID 1840; in the data active = binding response below about 74% or above about 130%; inactive = in between); conditions: at 10 µM, actives lie on both sides
[10] = target: Guanine nucleotide-binding protein G(o) subunit alpha (Homo sapiens) + Regulator of G-protein signaling 19 (Homo sapiens) (UniProt P09471+P49795); test: regulators of RGS19-Galphao binding, confirmation, biochemical, single point, multiplexed bead flow cytometry (AID 1841; in the data active = response below about 50% or above about 160%; inactive = in between;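 note: 100% = no compound control and 0% = blank background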); conditions: bead-based flow cytometry RGS19-Galphao binding; at 10 µM; actives lie on both sides
Chain of Guanine nucleotide-binding protein G(o) subunit alpha (Homo sapiens) + Regulator of G-protein signaling 19 (Homo sapiens) (P09471 whole entry, looked up): as above
Chain of Guanine nucleotide-binding protein G(o) subunit alpha (Homo sapiens) + Regulator of G-protein signaling 19 (Homo sapiens) (P49795 whole entry, looked up): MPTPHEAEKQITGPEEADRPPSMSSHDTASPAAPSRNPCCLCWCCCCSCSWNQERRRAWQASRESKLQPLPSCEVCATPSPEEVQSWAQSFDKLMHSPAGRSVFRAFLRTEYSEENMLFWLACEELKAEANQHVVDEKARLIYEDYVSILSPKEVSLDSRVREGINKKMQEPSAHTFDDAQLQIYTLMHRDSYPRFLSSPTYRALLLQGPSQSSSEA

[11] = yeast TOR pathway RPL19A-GFP modulators, primary screen, cell-based, S. cerevisiae, multiplex flow cytometry (AID 1862; in the data active = percent of DMSO control GFP below about 86%;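 note: lower values mimic rapamycin by blocking the RPL19A rise seen in DMSO cells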); conditions: S. cerevisiae RPL19A-GFP strain, flow cytometry fluorescence, 3 h; at 10 µM; stronger effect = lower value
[12] = modulators of MEP2-GFP levels in yeast, primary screen, S. cerevisiae, multiplex flow cytometry (AID 1867;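 active = GFP response, as percent of the DMSO control, above the screen-wide mean plus 3 SD, about 139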;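 note: median GFP channel fluorescence of barcode-gated MEP2-GFP cells measured by flow cytometry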); conditions: S. cerevisiae MEP2-GFP strain, 3 h, at 10 µM, stronger effect = higher value, 100% means same as DMSO wells
[13] = modulators of CIT2-GFP expression in yeast, primary screen, S. cerevisiae, GFP fusion, multiplex flow cytometry (AID 1870;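 active = percent response above a set limit, the screen-wide mean plus 3 SD, cut at about 130% in these data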;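 note: barcoded CIT2-GFP strain pooled with four other GFP strains with rapamycin as positive control; median GFP fluorescence per well over plate mean of DMSO wells so 100% = DMSO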); conditions: 3 h, at 10 µM, stronger effect = higher value
[14] = modulators of LAP4-GFP expression in yeast, primary screen, S. cerevisiae, multiplex flow cytometry (AID 1873); conditions: 3 h, at 10 µM, stronger effect = higher value
[15] = modulators of AGP1-GFP expression in yeast TOR pathway, primary screen, cell-based, multiplex flow cytometry, S. cerevisiae (AID 1887;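 active = GFP signal above the screen-wide mean plus 3 SD, that is over about 124.5% of the solvent control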;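 note: AGP1-GFP fusion strain of S. cerevisiae within a five-strain barcoded multiplex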); conditions: 3 h, at 10 µM, stronger effect = higher value
[16] = RPL19A-GFP modulators, yeast TOR pathway, confirmation, cell-based, S. cerevisiae, flow cytometry, cherry picks, mother/daughter gates (AID 2270;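 active = GFP response below 50% of the DMSO control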); conditions: S. cerevisiae RPL19A-GFP strain, 3 h, at 10 µM, stronger effect = lower value, 100 = same GFP as DMSO wells
[17] = LAP4-GFP expression modulators in yeast, confirmation, cell-based, cherry picks, flow cytometry, mother/daughter gates (AID 2271;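 active = GFP response above 150% of the DMSO control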;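 note: ratio of sample to DMSO plate mean so 100% equals DMSO level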); conditions: S. cerevisiae LAP4-GFP strain, 3 h, at 10 µM, stronger effect = higher value, 100 means same as DMSO control
[18] = modulators of MEP2-GFP levels in yeast, confirmation, S. cerevisiae, flow cytometry GFP, cherry picks (AID 2272;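 active = GFP response above 150% of the DMSO control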;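 note: ratio of well signal to plate DMSO mean so 100% equals DMSO level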); conditions: S. cerevisiae MEP2-GFP strain, 3 h, at 10 µM, stronger effect = higher value
[19] = modulators of CIT2-GFP expression in yeast, confirmation, S. cerevisiae, GFP fusion, cherry picks, mother/daughter gates (AID 2274;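 active = GFP response above 150% of the DMSO level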); conditions: S. cerevisiae CIT2-GFP strain, flow cytometry, 3 h, at 10 µM, stronger effect = higher value
[20] = inhibitors of CD8+ T cell-vesicle binding, pilot screen, LFA-1/ICAM-1 modulator project, MLPCN validation set, flow cytometry (AID 2523;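 active = response below a set limit, under 55% cells CD8-positive and vesicle-bound, and CD8 cells' 90th-percentile brightness under 279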;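 for vesicle binding response: mean PE anti-B7-1 fluorescence of CD8+ cells relative to row control; 100% = QL9-loaded vesicles with DMSO vehicle in the same plate row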); conditions: 2C mouse CD8+ T cells, at 7 µM, stronger effect = lower value; double positive events: measured here: CD8+/vesicle+ event percentage
[21] = measured here: daughter cell gate
[22] = measured here: mother cell gate
[23] = measured here: daughter cell gate response
[24] = measured here: mother cell gate response

## NC(=O)CSc1c[nH]c2ccccc12
[1]
  RGS16–Galpha-o binding response: 19.6%
[2]
  RGS19–Galpha-o binding response: -48.5%
[3]
  RGS7–Galpha-o binding response: 25.2%
[4]
  RGS8–Galpha-o binding response: 27.5%
[5]
  inhibition: -1.7% (inactive)
[6]
  binding response (% of control): 104% (inactive)
[7]
  response (percent of control binding): 102% (inactive)
[8]
  response (% of control binding): 110% (inactive)
[9]
  binding response (% of control): 106% (inactive)
[10]
  response (percent of control binding): 103% (inactive)

## Cc1ccc(OCCCCn2ccnc2C)c(C)c1
[11]
  percent of DMSO control GFP: 97.3% (inactive)
[12]
  GFP response vs DMSO: 99.6% (inactive)
[13]
  percent response of DMSO control: 95.7% (inactive)
[14]
  GFP response vs DMSO: 103% (inactive)
[15]
  GFP response, % of DMSO: 110% (inactive)
[16]
  GFP response vs DMSO: 99.6% (inactive)
[16]; [21]
  GFP response vs DMSO: 99.4%
[16]; [22]
  GFP response vs DMSO: 101%
[17]
  GFP response relative to DMSO: 99.8% (inactive)
[17]; [23]
  GFP response relative to DMSO: 99.7%
[17]; [24]
  GFP response relative to DMSO: 100%
[18]
  GFP response vs DMSO: 112% (inactive)
[19]
  GFP response, % of DMSO: 98.4% (inactive)
[19]; [21]
  GFP response, % of DMSO: 100%
[19]; [22]
  GFP response, % of DMSO: 97.7%
[20]
  double positive events: 59.6%
  vesicle binding response: 179% (inactive)

## C[C@]12CC[C@@H]3c4ccc(O)cc4C(=O)C[C@H]3[C@@H]1CC[C@@H]2O
[11]
  percent of DMSO control GFP: 98.3% (inactive)
[12]
  GFP response vs DMSO: 148% (active)
[13]
  percent response of DMSO control: 116% (inactive)
[14]
  GFP response vs DMSO: 88% (inactive)
[15]
  GFP response, % of DMSO: 97.5% (inactive)
[16]
  GFP response vs DMSO: 97.4% (inactive)
[16]; [21]
  GFP response vs DMSO: 95.6%
[16]; [22]
  GFP response vs DMSO: 98.5%
[17]
  GFP response relative to DMSO: 90.2% (inactive)
[17]; [23]
  GFP response relative to DMSO: 95.6%
[17]; [24]
  GFP response relative to DMSO: 92.1%
[18]
  GFP response vs DMSO: 95.7% (inactive)
[19]
  GFP response, % of DMSO: 111% (inactive)
[19]; [21]
  GFP response, % of DMSO: 108%
[19]; [22]
  GFP response, % of DMSO: 113%
[20]
  double positive events: 39.3%
  vesicle binding response: 60.7% (active)

## O=c1cc(-c2ccccc2)oc2cc(OCc3ccccc3)cc(O)c12
[11]
  percent of DMSO control GFP: 91.7% (inactive)
[12]
  GFP response vs DMSO: 140% (active)
[13]
  percent response of DMSO control: 108% (inactive)
[14]
  GFP response vs DMSO: 84.2% (inactive)
[15]
  GFP response, % of DMSO: 85.9% (inactive)
[16]
  GFP response vs DMSO: 98.2% (inactive)
[16]; [21]
  GFP response vs DMSO: 98.6%
[16]; [22]
  GFP response vs DMSO: 98.7%
[17]
  GFP response relative to DMSO: 99.2% (inactive)
[17]; [23]
  GFP response relative to DMSO: 97.6%
[17]; [24]
  GFP response relative to DMSO: 99.3%
[18]
  GFP response vs DMSO: 100% (inactive)
[19]
  GFP response, % of DMSO: 104% (inactive)
[19]; [21]
  GFP response, % of DMSO: 105%
[19]; [22]
  GFP response, % of DMSO: 103%
[20]
  double positive events: 62.5%
  vesicle binding response: 139% (inactive)

## CC(=O)[C@H]1CC[C@H]2[C@@H]3CCC4=CC(=O)CC[C@]4(C)[C@H]3CC[C@]12C
[11]
  percent of DMSO control GFP: 100% (inactive)
[12]
  GFP response vs DMSO: 108% (inactive)
[13]
  percent response of DMSO control: 98.6% (inactive)
[14]
  GFP response vs DMSO: 94.8% (inactive)
[15]
  GFP response, % of DMSO: 104% (inactive)
[16]
  GFP response vs DMSO: 99.9% (inactive)
[16]; [21]
  GFP response vs DMSO: 99.3%
[16]; [22]
  GFP response vs DMSO: 100%
[17]
  GFP response relative to DMSO: 100% (inactive)
[17]; [23]
  GFP response relative to DMSO: 97.9%
[17]; [24]
  GFP response relative to DMSO: 101%
[18]
  GFP response vs DMSO: 99.5% (inactive)
[19]
  GFP response, % of DMSO: 97.8% (inactive)
[19]; [21]
  GFP response, % of DMSO: 96.4%
[19]; [22]
  GFP response, % of DMSO: 98%
[20]
  double positive events: 64%
  vesicle binding response: 119% (inactive)

## O=C1ON=C(c2ccc(Cl)cc2)/C1=C/c1ccc(O)cc1
[11]
  percent of DMSO control GFP: 108% (inactive)
[12]
  GFP response vs DMSO: 95.2% (inactive)
[13]
  percent response of DMSO control: 112% (inactive)
[14]
  GFP response vs DMSO: 98.2% (inactive)
[15]
  GFP response, % of DMSO: 87.4% (inactive)
[16]
  GFP response vs DMSO: 101% (inactive)
[16]; [21]
  GFP response vs DMSO: 105%
[16]; [22]
  GFP response vs DMSO: 96.8%
[17]
  GFP response relative to DMSO: 90.2% (inactive)
[17]; [23]
  GFP response relative to DMSO: 95.6%
[17]; [24]
  GFP response relative to DMSO: 89%
[18]
  GFP response vs DMSO: 100% (inactive)
[19]
  GFP response, % of DMSO: 111% (inactive)
[19]; [21]
  GFP response, % of DMSO: 114%
[19]; [22]
  GFP response, % of DMSO: 104%
[20]
  double positive events: 60.6%
  vesicle binding response: 94.3% (inactive)
